Among all 340,000 compounds or so, about 2,100 (0.62%) were called active.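 The calls were made as follows: active = first-screen hits whose inhibition reached a set limit at any dose in the follow-up dose series; inconclusive = inhibition above the set first-screen limit but never retested; inactive = the rest.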 Not all results are given here. Results with a measured potency or affinity are listed apart.
molecular target: Rac GTPase-activating protein 1 (Homo sapiens) (UniProt Q9H0H5); test: MgcRacGAP GTPase-activating activity inhibitors, confirmation, biochemical, ADP Hunter fluorescence, primary and confirmatory (AID 624330); settings: MgcRacGAP-stimulated Rac1 GTP hydrolysis, at 30 µM, hits give high values, GST-tagged Rac1 F28L mutant substrate;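 also: fluorescence reports GDP produced by GAP-driven GTP hydrolysis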
Sequence (Q9H0H5 whole entry, looked up): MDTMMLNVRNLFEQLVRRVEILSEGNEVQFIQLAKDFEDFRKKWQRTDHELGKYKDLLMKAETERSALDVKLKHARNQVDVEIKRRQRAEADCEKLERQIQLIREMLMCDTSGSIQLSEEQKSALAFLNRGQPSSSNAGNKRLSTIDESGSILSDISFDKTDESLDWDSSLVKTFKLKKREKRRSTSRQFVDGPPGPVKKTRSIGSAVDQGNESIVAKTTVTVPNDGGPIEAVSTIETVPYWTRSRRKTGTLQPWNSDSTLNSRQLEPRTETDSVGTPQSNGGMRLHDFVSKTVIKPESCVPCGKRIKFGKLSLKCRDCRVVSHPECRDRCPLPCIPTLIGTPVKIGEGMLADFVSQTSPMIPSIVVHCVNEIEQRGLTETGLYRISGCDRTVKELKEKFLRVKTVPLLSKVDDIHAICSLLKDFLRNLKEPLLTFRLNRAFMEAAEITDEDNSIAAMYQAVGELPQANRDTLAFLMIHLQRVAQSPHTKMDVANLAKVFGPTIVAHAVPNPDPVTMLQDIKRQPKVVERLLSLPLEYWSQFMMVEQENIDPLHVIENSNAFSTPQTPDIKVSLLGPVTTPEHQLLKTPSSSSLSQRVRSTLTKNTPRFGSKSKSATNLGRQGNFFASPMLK

inhibition, inactive:
COC(=O)C1CCN(S(=O)(=O)Cc2ccccc2Cl)CC1 7.49%
COc1cc2c(cc1OC)C1(CCCC1)CNC2C (configuration not stated) 1.49%
COc1cc(OC)c(OC)cc1C#N 2.13%
O=C(Nc1ccc(F)cc1)C(NC1CCCCC1)c1ccccc1 (configuration not stated) 9.33%
COc1ccc(C2=NS(=O)(=O)N(C)C(C(=O)N3CCCCC3C)=C2)cc1 (configuration not stated) 2.61%
COc1ccc(C(C)C)cc1S(=O)(=O)Nc1ccccn1 -2.56%
COc1ccc(C(=O)N(c2ccc(OC)cc2)S(=O)(=O)c2cccs2)cc1 3.2%
COc1ccc(N(C(=O)c2ccncc2)S(=O)(=O)c2cccs2)cc1 5.29%
O=C(Nc1ccc(-c2nc3ccccc3[nH]2)cc1)c1ccc2c(c1)OCO2 0.3%
COc1ccccc1C1C2=C(N=C3SCC(=O)N31)c1ccccc1CC2 (configuration not stated) 7%
CCOC(=O)c1cc(-c2ccccc2)nn1CCC#N 8.67%
COc1ccc(OCc2nn3c(Cn4cnc5ccccc54)nnc3s2)cc1 19.9%
Cc1ccnc(SCc2cn3c(C)cccc3n2)n1 0.6%
COc1cc(/C=C/C(=O)OCC(=O)NCCC2=CCCCC2)cc(OC)c1OC -10.3%
COc1ccc(/C=C/C(=O)OCC(=O)NCCC2=CCCCC2)cc1OC 4.2%
COc1cc(/C=C/C(=O)OCC(=O)NC2CCCCCCC2)ccc1O 26.5%
COc1ccc(/C=C/C(=O)OCC(=O)NC2CCS(=O)(=O)C2)cc1 (configuration not stated) -1.92%
COc1cc(/C=C/C(=O)OCC(=O)NC2CCS(=O)(=O)C2)ccc1OC(F)F (configuration not stated) 2.44%
COc1cccc(/C=C/C(=O)OCC(=O)NCC2CCCCC2)c1OC -1.97%
CCCSCCCNC(=O)c1ccc(C)c(NC(=O)C2=C(C)OCCS2)c1 6.84%
CCC(=O)N1C(=O)CCN(C(C)=O)c2ccccc21 11.8%
COc1cccc(NC(=O)CN(C)C(=O)C(CCSC)NC(=O)c2ccco2)c1 (configuration not stated) 1.87%
Cc1nn(C)c(=S)[nH]c1=S -2.65%
O=C(NCc1nc2ccccc2[nH]1)c1cccc(S(=O)(=O)N2CCCCC2)c1 1.53%
COc1cc(/C=N/NC(=O)c2sc(N)c(C#N)c2C)cc(Br)c1O 11.7%
Cc1c(C(=O)N/N=C/c2cccnc2)sc(N)c1C#N 6.19%
COc1ccc(C(=O)NC2=Nc3ccccc3N=C(C)C2c2ccccc2)cc1 (configuration not stated) 0.78%
Nc1cc(N)nc(SCC(=O)N2CCN(S(=O)(=O)c3ccccc3)CC2)n1 7.76%
c1ccc2c(c1)Nc1cc3ccccc3cc1O2 -1.21%
COc1ccc(/C=N/NC(=O)C(C)n2nnc3ccccc32)cc1OC (configuration not stated) 8.77%
COc1ccc(/C=N/NC(=O)CCn2nnc3ccccc32)cc1 15.9%
COc1cccc(/C=N/NC(=O)CCn2nnc3ccccc32)c1 1.99%
COc1ccc(C(O)c2nc3ccccc3n2C)cc1OC (configuration not stated) 3.18%
COc1ccc(/C=N/NC(=O)Cn2nnc3ccccc32)cc1OC 3.04%
Cc1cccc(C(C)n2nnc3ccccc32)c1O (configuration not stated) 6.53%
CCOc1cc(/C=N\NC(=O)Cn2nnc3ccccc32)ccc1O 28.1%
COc1cccc(/C=N/NC(=O)C(C)n2nnc3ccccc32)c1 (configuration not stated) 9.47%
O=C(c1ccnc(Cl)c1)N1CCCC(Nc2ccc(F)cc2)C1 (configuration not stated) 6.71%
CCc1nnc(NC(=O)CSc2nnc(C3CC3)n2C)s1 3.03%
Cc1ccc(OC/C(O)=C(\C#N)c2nc3ccccc3s2)cc1 0.24%
CN(C1CCS(=O)(=O)C1)S(=O)(=O)c1ccc(N2CCCC2=O)cc1 (configuration not stated) 14.4%
COc1ccc(CCNC(=O)C(=O)NCC2CCCN2S(=O)(=O)c2ccccc2)cc1OC (configuration not stated) 1.68%
CC(NC(=O)Nc1ccc([N+](=O)[O-])cc1)C(c1cccs1)N1CCCC1 (configuration not stated) 8.33%
COc1ccc(/C=N/NC(=O)CCn2c3ccccc3c3ccccc32)cc1O 11.7%
COc1ccc(/C=N/NC(=O)CCn2c3ccccc3c3ccccc32)cc1OC -2.76%
COc1ccc(CCc2ccc3cc(OC)ccc3n2)cc1 1.87%
O=C(O)c1ccccc1C(=O)N(Cc1ccccc1)Cc1ccccc1 4%
CC(C)[C@H](N)c1cn([C@@H](CO)C(=O)N2CCNCC2)nn1 6.71%
CCCc1c(C(=O)N/N=C/c2ccc3c(c2)OCO3)nnn1-c1nonc1N 3.5%
CC(C#N)(NC(=O)CN1CCN(S(=O)(=O)c2cccc(F)c2)CC1)C1CC1 (configuration not stated) 23.8%
COc1ccc(CCC(=O)N2CCN(S(=O)(=O)c3ccc(OC)c([N+](=O)[O-])c3)CC2)cc1 14.3%
Cc1nc2ncnn2c(C)c1CCC(=O)NCCc1ccccc1 3.16%
Cc1ccc([N+](=O)[O-])c2c1C(N1CCCC1)C(C)(C)O2 (configuration not stated) 5.51%
N#Cc1ccccc1NC(=O)CN1CCN(Cc2ccccc2)CC1 -4.52%
COC(=O)c1ccc(C)c(-n2c(C)cc(C=O)c2C)c1 2.91%
NC(=O)CN1CCN(c2cccc(Cl)c2)CC1 6.34%
CCOC(=O)N1CCN(c2ccc(Cl)c(Cl)c2)CC1 -6.41%
COC(=O)N1CCN(c2ccc(Cl)c(Cl)c2)CC1 6.48%
Clc1cccc(N2CCN(CCCN3CCN(c4ccccc4)CC3)CC2)c1 7.52%
COc1ccc(NC(=O)c2ccc3ccccc3n2)cc1S(=O)(=O)N1CCCCC1 3.75%
O=C(O)C(O)Cc1c[nH]c2ccccc12 (configuration not stated) 5.43%
Cc1ccc(S(=O)(=O)Nc2ccccc2N=Cc2ccc([N+](=O)[O-])cc2[N+](=O)[O-])cc1 4.67%

— PubChem BioAssay AID624330 (Southern Research Specialized Biocontainment Screening …, 2012)
